Hit rate of the full screen: of about 350,000 compounds, about 31,000 (8.9%) were called active. Roughly 15% stayed inconclusive and do not appear here. The sample holds actives, similar compounds and a random draw of the others, so the mix is not that of the screen. Calls come from the whole dose curve; as a rule, active = well fitted inhibition curve with a large enough effect; inconclusive = small, poorly fitted or top-dose-only effect; inactive = no such curve, though single readings can be large or run the other way.
These compounds were tested against Histone-lysine N-methyltransferase EHMT2 (Homo sapiens) (UniProt Q96KQ7) (assay: qHTS Assay for Inhibitors of Histone Lysine Methyltransferase G9a). Details: G9a H3K9 monomethylation, AlphaScreen, 2 h; series mostly up to 59 µM; activity, negative = inhibition: at the top concentration.
Histone-lysine N-methyltransferase EHMT2 (Homo sapiens), sequence (Q96KQ7 913-1193 limits assumed): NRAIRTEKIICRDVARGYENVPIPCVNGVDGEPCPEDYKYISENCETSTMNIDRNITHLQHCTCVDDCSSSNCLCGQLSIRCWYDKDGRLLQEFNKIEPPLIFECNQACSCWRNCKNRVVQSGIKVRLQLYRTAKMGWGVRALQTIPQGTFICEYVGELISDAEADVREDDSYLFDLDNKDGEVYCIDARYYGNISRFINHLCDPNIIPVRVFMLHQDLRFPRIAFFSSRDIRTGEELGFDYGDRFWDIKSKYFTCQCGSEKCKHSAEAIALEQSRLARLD
Outline: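 AlphaScreen detection with an anti-monomethyl H3K9 antibody quantified product after a 2 h room-temperature reaction containing 500 nM biotinylated H3K9 peptide, 20 µM SAM and 20 nM enzyme, which had been preincubated 15 min with compound.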
% is set by controls: 0 for no effect and ±100 for the full control effect; potency is the fitted concentration of half-maximal effect.
Note: nearly all actives have a fitted effect of over 75% in size.

Row | SMILES | activity, negative = inhibition | Potency
1 | CCN(CC(=O)Nc1ccc(NC(C)=O)cc1)C(=O)CSC(=S)N1CCCC1 | -6.65% [at 12.7 µM] (inactive) | –
2 | O=C(CN1CCCCC1)NC(=O)Nc1ccccc1F | -7.13% [at 102 µM] (inactive) | –
3 | COc1cc(/C=C/C2=CC(C)(C)NC(=S)N2)cc(OC)c1OC | – | 39.8 µM (active)
4 | COCc1c(C(=O)OCC(=O)Nc2ccc(OC(F)F)cc2)oc2ccccc12 | -14.1% [at 12.7 µM] (inactive) | –
5 | COc1ccc2oc(=O)c(C(=O)N3CCN(c4ccccc4F)CC3)cc2c1 | 21.4% [at 12.7 µM] (inactive) | –
6 | CN1CCN(Cc2c(O)ccc3c2oc(=O)c2ccccc23)CC1 | -28% [at 2.33 µM] (inactive) | –
7 | COc1ccc(CNC(=O)C2CCN(C(=O)c3ccco3)CC2)cc1 | 16.9% [at 102 µM] (inactive) | –
8 | CCCn1c(NCc2ccccc2F)nc2ccccc21 | 12.8% (inactive) | –
9 | CCOc1ccccc1NC(=O)C1CCCN(S(=O)(=O)c2cn(C)cn2)C1 (stereo unspecified) | 11.6% (inactive) | –
10 | COCCNc1ncnc2c1c(-c1ccccc1)cn2-c1ccc(C)c(Cl)c1 | 2.41% (inactive) | –
11 | COc1cc(OC)cc(C(=O)Nc2c(C(=O)Nc3ccc(F)cc3)oc3ccccc23)c1 | -21.7% (inactive) | –
12 | Cc1ccc(COc2ccc(/C=N/NC(=O)CN3CCCCC3)cc2)cc1 | -11.8% [at 102 µM] (inactive) | –
13 | COc1ccccc1N1CCN(c2ncnc3onc(-c4cccc(Cl)c4)c23)CC1 | 5.72% (inactive) | –
14 | CCOc1ccc(C(=O)Nc2cc(OC)ccc2OC)cc1 | 20% [at 102 µM] (inactive) | –
15 | O=C(CSc1nccn1-c1ccc(F)cc1)Nc1cccc2ccccc12 | – | 14.1 µM (active)
16 | Cc1ccc(-n2cc(CN(C)Cc3nccn3C)c(-c3cccc(C)c3)n2)cc1 | – | 39.8 µM (active)
17 | O=C(OCc1nc2ccccc2[nH]1)C1CCCCC1 | 33.3% (inactive) | –
18 | CCOc1ccc(NC(=O)CN(C)C(=O)Cc2sc(C)nc2-c2ccc(F)cc2)cc1OCC | -29.9% (inactive) | –
19 | CCOC(=O)c1c(NC(=S)NC(=O)/C=C/c2cccs2)sc(C)c1C | 7.95% [at 102 µM] (inactive) | –
20 | Nc1ccc(N=Nc2ccccc2Cl)c(N)n1 | – | 28.2 µM (active)
21 | CCC(C)C(N=C1NS(=O)(=O)c2ccccc21)C(=O)N1CCC(C)CC1 (stereo unspecified) | -37.1% [at 102 µM] (inactive) | –

Row | SMILES | activity, negative = inhibition | Potency
22 | COc1cccc(-n2c(N)cc(=O)nc2SCC(=O)Nc2cc(C)on2)c1 | 40% [at 102 µM] (inactive) | –
23 | CSc1ccc(C2c3c(oc4ccccc4c3=O)C(=O)N2CCCN2CCOCC2)cc1 (stereo unspecified) | -2.82% (inactive) | –
24 | O=C(COC(=O)Cc1c[nH]c2ccccc12)NCCc1ccccc1 | -36.1% [at 102 µM] (inactive) | –
25 | COc1ccc(Cl)cc1NC(=O)CN(C)C(=O)CNC(=O)C12CC3CC(CC(C3)C1)C2 | 7.61% [at 12.7 µM] (inactive) | –
26 | Cn1c2cc(B(O)O)sc2c2cnn(Cc3ccccc3F)c(=O)c21 | 0.244% [at 12.7 µM] (inactive) | –
27 | Cc1ccc2c(CN3CCN(S(=O)(=O)c4ccccc4C(F)(F)F)CC3)cc(=O)oc2c1 | -13.1% [at 12.7 µM] (inactive) | –
28 | COc1ccc(NC(=O)CCN2C(=O)/C(=C/c3ccc4c(c3)OCO4)SC2=S)cc1 | 7.02% [at 12.7 µM] (inactive) | –
29 | CCCCn1c(N)c(N(CCOC)C(=O)c2cccc(S(=O)(=O)N3CCCCC3)c2)c(=O)[nH]c1=O | – | 50.1 µM (active)
30 | CCCN(CCC)CCCNC(=O)Cn1cc2c(n1)-c1c(oc(C(=O)N3CCCC3)c1C)CC2 | -27.7% (inactive) | –
31 | CCOC(=O)C1CCN(C(=O)COc2cccc3ccccc23)CC1 | 9.04% [at 12.7 µM] (inactive) | –
32 | Cc1nn(C(=O)c2c(F)cccc2F)c(C)c1S(=O)(=O)N1CCOCC1 | 8.64% (inactive) | –
33 | COc1cc2ccccc2cc1C(=O)Nc1cccc(-c2nc3ccccc3o2)c1 | -49.4% (inactive) | –
34 | CCOc1ccc(OCC)c(NC(=O)c2cc(C)nc3c2c(C)nn3-c2cccc(Cl)c2C)c1 | -2.87% (inactive) | –
35 | O=C(C1CCC(=O)N(C2CC2)C1)N1CCN(c2ccc(Cl)cc2)CC1 (stereo unspecified) | 20.8% [at 102 µM] (inactive) | –
36 | CCOC(=O)CCCNC(=O)COC(=O)/C=C/c1ccc2c(c1)OCO2 | 2.73% [at 102 µM] (inactive) | –
37 | CCOC(=O)c1c(NC(=O)c2cc(-c3ccc(Cl)cc3)on2)sc2c1CCCC2 | – | 6.31 µM (active)
38 | CC(=O)NS(=O)(=O)c1ccc(NC(=S)NC(=O)C(C)(C)C)cc1 | -14.5% [at 0.501 µM] (inactive) | –
39 | Clc1cccc(-n2ncc3c(NCCc4ccccc4)ncnc32)c1 | 27% (inactive) | –
40 | O=C(NCC(c1ccco1)N1CCc2ccccc2C1)c1ccccc1Cl (stereo unspecified) | -29.7% [at 102 µM] (inactive) | –
41 | CC(CN1CCCCC1)c1ccccc1 (stereo unspecified) | – | 11.2 µM (active)
42 | COc1ccc(C(=O)NC(=S)NNC(=O)c2c(-c3ccccc3)noc2C)cc1 | – | 5.62 µM (active)

Row | SMILES | activity, negative = inhibition | Potency
43 | O=C(Nc1ccc(F)c([N+](=O)[O-])c1)C1CC(=O)N(Cc2ccccc2)C1 (stereo unspecified) | -40.7% [at 102 µM] (inactive) | –
44 | COc1ccc(CCNC(=O)Cn2c(=O)n(-c3ccccc3)c(=O)c3c(C)c(C)sc32)cc1OC | -27% (inactive) | –
45 | COCC(C)N=CC1=C(O)CC(C)(C)CC1=O (stereo unspecified) | 10.1% (inactive) | –
46 | COc1ccc(CCNc2ncnc3onc(-c4ccc(Cl)cc4)c23)c(OC)c1 | 5.46% (inactive) | –
47 | O=C(CSc1ccc(-c2ccco2)nn1)Nc1cccc(F)c1 | – | 15.8 µM (active)
48 | CCOc1ccccc1NC(=O)Cn1c(=O)n(Cc2ccco2)c(=O)c2sc3ccccc3c21 | -6.87% (inactive) | –
49 | O=C1NN(c2ccccc2)C(=O)/C1=C/c1ccc(-c2cccc(C(=O)O)c2)o1 | – | 39.8 µM (active)
50 | COc1ccc(CCNC(=O)c2cnc3sc(N4CCCCCC4)nn3c2=O)cc1OC | 11.6% (inactive) | –
51 | COc1ccc(CC2c3cc(OC)c(OC)cc3CC[N+]2(C)CCC(=O)OCCCCCOC(=O)CC[N+]2(C)CCc3cc(OC)c(OC)cc3C2Cc2ccc(OC)c(OC)c2)cc1OC (stereo unspecified) | 7.6% [at 12.7 µM] (inactive) | –
52 | Cc1ccc(F)cc1NC(=O)c1cccc(N(C)C)c1 | 13.5% (inactive) | –
53 | O=C(NC1CCCCCCC1)c1cccs1 | 6.94% [at 102 µM] (inactive) | –
54 | CCOc1ccccc1N1CCN(C(=O)c2ccc3[nH]c(C)c(C)c3c2)CC1 | – | 79.4 µM (active)
55 | Cc1ccc(CCNC(=O)c2ccc(CNS(=O)(=O)c3ccc(C)cc3)cc2)cc1 | -2.1% (inactive) | –
56 | Cc1c(C)c(C)c2[nH]c(=S)[nH]c2c1C | – | 1.12 µM (active)
57 | CC1CCN(C(=S)c2cccc([N+](=O)[O-])c2)CC1 | – | 35.5 µM (active)
58 | COc1ccc(C(=O)N(Cc2ccccc2)c2ccc(C)cc2)cc1S(=O)(=O)N1CCOCC1 | 8.07% [at 0.501 µM] (inactive) | –
59 | CCCCCn1c(SCCC(C)C)nc2c1c(=O)[nH]c(=O)n2C | – | 10 µM (active)
60 | C[C@H](OC(=O)n1ccnc1)[C@@H]1O[C@@]2(C)CCC[C@@H]1O2 | 9.09% [at 0.501 µM] (inactive) | –
61 | O=[N+]([O-])c1cc([N+](=O)[O-])c(Oc2cc(F)cc(F)c2F)cc1NN1CCCCC1 | – | 15.8 µM (active)

Reference: PubChem BioAssay AID504332 (National Center for Advancing Translational Sciences (NCATS), 2011)
